Assay results as given in a collection of fitness landscapes (doi:10.1038/s41467-024-54723-y).
The full ranking holds about 18,000 sequences; the median of “TetR repression strength (sort-seq, GFP reporter)” is about 0.23, and the highest 2% start at about 0.68. The sample as a whole holds a higher share of the highest values than the screen did.

Each sequence was assayed against TetR (class B, Tn10) (UniProt P04483) (assay: TetR repression strength (sort-seq, GFP reporter) (relative to tetO2 = 1); higher = stronger repression). Conditions: E. coli.
Chain of TetR (class B, Tn10) (P04483 whole entry): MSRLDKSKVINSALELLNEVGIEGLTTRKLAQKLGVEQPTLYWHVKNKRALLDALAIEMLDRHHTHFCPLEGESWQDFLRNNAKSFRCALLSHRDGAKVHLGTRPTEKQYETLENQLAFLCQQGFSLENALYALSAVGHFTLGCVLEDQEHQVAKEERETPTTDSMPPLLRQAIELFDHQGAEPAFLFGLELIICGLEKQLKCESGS
In short: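 Three independent transformations of E. coli SIG10-MAX were made with a low-copy plasmid library randomizing eight operator positions between a constitutive promoter and sfGFP, with constitutive TetR. Following 5 h at 37 °C in LB plus 50 µg/mL chloramphenicol, 10^6 cells went through FACS into 13 fluorescence bins, and each bin was sequenced by Illumina. Repression strength was defined as the top bin index plus one minus the read-weighted mean bin, divided by the unaltered operator's value. Averages included only members reaching ≥30 reads in all replicates with a CV ≤0.5.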
Work on TCCCGGTAAGTCAAGGAGA yielded a TetR repression strength of 0.397.
TCCCTTTGAGTGCATGAGA gave a TetR repression strength of 0.403.
In the case of TCCCAACCAGTTTTAGAGA, the TetR repression strength is reported as 0.399.
With TCCCGGCGAGTCGTTGAGA the TetR repression strength was 0.801.
With TCCCAATCAGTCATCGAGA the TetR repression strength was 0.557.
Sequence TCCCCTGCAGTATGAGAGA has a TetR repression strength of 0.855.
With TCCCGAGGAGTACGAGAGA the TetR repression strength was 0.222.
TCCCTTTAAGTAAGTGAGA gave a TetR repression strength of 0.247.
Work on TCCCGACGAGTACATGAGA yielded a TetR repression strength of 0.629.
In the case of TCCCTAGTAGTTAGGGAGA, the TetR repression strength is reported as 0.192.
For TCCCACCGAGTAGGCGAGA, the TetR repression strength was 0.166.
With TCCCAGTTAGTAATTGAGA the TetR repression strength was 0.0467.
TCCCGGCTAGTAGTTGAGA was tested, and the TetR repression strength was 0.295.
For TCCCGTTAAGTCGCGGAGA, the TetR repression strength was 0.391.
TCCCGTGCAGTAAACGAGA was tested, and the TetR repression strength was 0.326.
In the case of TCCCGACCAGTATGCGAGA, the TetR repression strength is reported as 0.0346.
In the case of TCCCAGTCAGTGAAAGAGA, the TetR repression strength is reported as 0.62.
TCCCTAAAAGTGTAGGAGA showed a TetR repression strength of 0.131.
For TCCCGGGCAGTACACGAGA, the TetR repression strength was 0.318.
Sequence TCCCGACAAGTGCAGGAGA has a TetR repression strength of 0.684.
Work on TCCCTAGCAGTGAGAGAGA yielded a TetR repression strength of 0.376.
With TCCCGGTAAGTAGGAGAGA the TetR repression strength was 0.229.
Sequence TCCCGGTAAGTAGCTGAGA has a TetR repression strength of 0.208.
In the case of TCCCTTAAAGTGTTGGAGA, the TetR repression strength is reported as 0.334.
TCCCGATAAGTCAGTGAGA showed a TetR repression strength of 0.747.
In the case of TCCCGATGAGTTAGCGAGA, the TetR repression strength is reported as 0.201.
TCCCAATCAGTGAAAGAGA was tested, and the TetR repression strength was 0.686.
With TCCCTATAAGTCATCGAGA the TetR repression strength was 0.687.
TCCCTGTCAGTCATAGAGA gave a TetR repression strength of 0.617.
TCCCTAAGAGTGGGCGAGA was tested, and the TetR repression strength was 0.157.
TCCCAAATAGTGCTTGAGA showed a TetR repression strength of 0.
TCCCCTATAGTACAGGAGA gave a TetR repression strength of 0.792.
TCCCCAAAAGTGGGGGAGA gave a TetR repression strength of 0.196.
Work on TCCCTAGAAGTTATGGAGA yielded a TetR repression strength of 0.315.
In the case of TCCCGTCAAGTGGCCGAGA, the TetR repression strength is reported as 0.152.
In the case of TCCCTAGTAGTGTGGGAGA, the TetR repression strength is reported as 0.216.
In the case of TCCCACCAAGTCAATGAGA, the TetR repression strength is reported as 0.943.
TCCCCGACAGTTGCGGAGA gave a TetR repression strength of 0.0545.
TCCCGCAGAGTGTAGGAGA showed a TetR repression strength of 0.191.
With TCCCTAAGAGTAAACGAGA the TetR repression strength was 0.446.
Sequence TCCCTGCCAGTATAGGAGA has a TetR repression strength of 0.308.
For TCCCGACTAGTTAGTGAGA, the TetR repression strength was 0.25.
TCCCCGCCAGTGACCGAGA gave a TetR repression strength of 0.207.
In the case of TCCCTGCCAGTGATAGAGA, the TetR repression strength is reported as 0.646.
TCCCTTTGAGTGAATGAGA gave a TetR repression strength of 0.472.
With TCCCTATCAGTAAGTGAGA the TetR repression strength was 0.545.
Sequence TCCCGGTCAGTGGTCGAGA has a TetR repression strength of 0.633.
Sequence TCCCGTCGAGTCCCGGAGA has a TetR repression strength of 0.402.
Work on TCCCTGTCAGTCGGTGAGA yielded a TetR repression strength of 0.378.
TCCCATTGAGTGCACGAGA was tested, and the TetR repression strength was 0.443.
In the case of TCCCTGTCAGTAATCGAGA, the TetR repression strength is reported as 0.535.
For TCCCAATCAGTGGCAGAGA, the TetR repression strength was 0.433.
Sequence TCCCAGTCAGTAGGCGAGA has a TetR repression strength of 0.16.
Sequence TCCCGGAAAGTAGCAGAGA has a TetR repression strength of 0.0718.
TCCCTGTCAGTGATCGAGA showed a TetR repression strength of 0.734.
With TCCCATTTAGTGATCGAGA the TetR repression strength was 0.
TCCCGATCAGTGACTGAGA gave a TetR repression strength of 0.427.
For TCCCTAGTAGTTGGTGAGA, the TetR repression strength was 0.177.
TCCCAGGCAGTAGGCGAGA gave a TetR repression strength of 0.205.
With TCCCAGCAAGTTATGGAGA the TetR repression strength was 0.701.
For TCCCAGGAAGTCAGGGAGA, the TetR repression strength was 0.235.
Work on TCCCTATCAGTGAGTGAGA yielded a TetR repression strength of 0.79.
In the case of TCCCAGCAAGTCATGGAGA, the TetR repression strength is reported as 0.401.
TCCCTTAAAGTATTAGAGA showed a TetR repression strength of 0.252.
TCCCGGTCAGTCACCGAGA showed a TetR repression strength of 0.669.
TCCCACTTAGTTGGGGAGA gave a TetR repression strength of 0.201.
With TCCCCAGAAGTGGTAGAGA the TetR repression strength was 0.255.
TCCCGGCTAGTACGGGAGA showed a TetR repression strength of 0.244.
Work on TCCCAACAAGTGAGTGAGA yielded a TetR repression strength of 0.42.
TCCCGATCAGTGATAGAGA gave a TetR repression strength of 0.778.
Sequence TCCCGAGGAGTTAAGGAGA has a TetR repression strength of 0.295.
TCCCTTTGAGTGATTGAGA showed a TetR repression strength of 0.263.
Work on TCCCAATCAGTGTAAGAGA yielded a TetR repression strength of 0.74.
In the case of TCCCATTCAGTGATCGAGA, the TetR repression strength is reported as 0.731.
Work on TCCCCACAAGTATCAGAGA yielded a TetR repression strength of 0.752.
For TCCCGTCGAGTGCCGGAGA, the TetR repression strength was 0.363.
TCCCTTTCAGTTTCAGAGA gave a TetR repression strength of 0.206.
TCCCCTGGAGTAGGCGAGA gave a TetR repression strength of 0.0907.
For TCCCTGAGAGTTGGTGAGA, the TetR repression strength was 0.164.
With TCCCGAGTAGTCACTGAGA the TetR repression strength was 0.231.
With TCCCTACCAGTGATTGAGA the TetR repression strength was 0.511.
TCCCGATGAGTTGCTGAGA gave a TetR repression strength of 0.124.
Sequence TCCCAGTCAGTCTTTGAGA has a TetR repression strength of 0.726.
TCCCCAGGAGTGGTAGAGA gave a TetR repression strength of 0.189.
In the case of TCCCTGATAGTGCTCGAGA, the TetR repression strength is reported as 0.215.
TCCCGTTTAGTCGCGGAGA gave a TetR repression strength of 0.215.
TCCCTAAGAGTGATGGAGA showed a TetR repression strength of 0.243.
Sequence TCCCTTTCAGTAGCGGAGA has a TetR repression strength of 0.798.
For TCCCTATCAGTGGTGGAGA, the TetR repression strength was 0.402.
With TCCCGAGCAGTATCGGAGA the TetR repression strength was 0.138.
TCCCTATGAGTACGAGAGA gave a TetR repression strength of 0.291.
Sequence TCCCCCATAGTGCCAGAGA has a TetR repression strength of 0.453.
TCCCCATCAGTCCTCGAGA gave a TetR repression strength of 0.327.
With TCCCAAGAAGTAGGTGAGA the TetR repression strength was 0.23.
TCCCCACCAGTGTCAGAGA was tested, and the TetR repression strength was 0.334.
TCCCTGTTAGTGCCAGAGA gave a TetR repression strength of 0.193.
TCCCTGTGAGTTCGGGAGA showed a TetR repression strength of 0.369.
With TCCCTGCGAGTGATAGAGA the TetR repression strength was 0.618.
In the case of TCCCGCTCAGTGCCTGAGA, the TetR repression strength is reported as 0.348.
TCCCTATCAGTCAAAGAGA was tested, and the TetR repression strength was 0.636.
TCCCGGAGAGTTAATGAGA was tested, and the TetR repression strength was 0.225.
Work on TCCCCAGGAGTGGCTGAGA yielded a TetR repression strength of 0.0764.
With TCCCATCTAGTCAGGGAGA the TetR repression strength was 0.305.
For TCCCCACTAGTAAATGAGA, the TetR repression strength was 0.726.
Work on TCCCCTAGAGTCTGAGAGA yielded a TetR repression strength of 0.122.
Sequence TCCCCACAAGTTCGGGAGA has a TetR repression strength of 0.0657.
For TCCCTGAGAGTCGAAGAGA, the TetR repression strength was 1.18.
TCCCTGTCAGTGTGAGAGA gave a TetR repression strength of 0.0482.
TCCCTATCAGTGATTGAGA gave a TetR repression strength of 0.939.
Sequence TCCCCGACAGTGACCGAGA has a TetR repression strength of 1.08.
Sequence TCCCTCGTAGTGTTTGAGA has a TetR repression strength of 0.362.
Work on TCCCCGCGAGTGACAGAGA yielded a TetR repression strength of 0.569.
For TCCCAATCAGTGAATGAGA, the TetR repression strength was 0.603.
TCCCAATCAGTCAAAGAGA was tested, and the TetR repression strength was 0.676.
TCCCTAAGAGTACTGGAGA was tested, and the TetR repression strength was 0.401.
TCCCTCGTAGTCTGCGAGA was tested, and the TetR repression strength was 0.447.
TCCCCCCGAGTACGTGAGA was tested, and the TetR repression strength was 0.839.
TCCCTTCTAGTATCGGAGA was tested, and the TetR repression strength was 0.317.
TCCCCCTGAGTAGTAGAGA gave a TetR repression strength of 0.207.
With TCCCTAGTAGTGATAGAGA the TetR repression strength was 0.533.
For TCCCGGTTAGTATGCGAGA, the TetR repression strength was 0.19.
For TCCCGTCTAGTGCGTGAGA, the TetR repression strength was 0.0665.
For TCCCCGGGAGTTAATGAGA, the TetR repression strength was 0.517.
With TCCCAGGCAGTTGAAGAGA the TetR repression strength was 0.182.
Sequence TCCCACGGAGTTACGGAGA has a TetR repression strength of 0.224.
TCCCTATCAGTGTTAGAGA was tested, and the TetR repression strength was 0.974.
Work on TCCCAACCAGTCATGGAGA yielded a TetR repression strength of 0.159.
With TCCCCAAGAGTTTGGGAGA the TetR repression strength was 0.217.
TCCCTGTGAGTGGACGAGA gave a TetR repression strength of 0.227.
In the case of TCCCTTTTAGTATACGAGA, the TetR repression strength is reported as 0.242.
